The supplement of paper PMC6555819

Assays:
Experiment in all cases: PBM binding z-score (relative to random genomic background probes); higher = stronger binding; sequences stand for … in GC…GCGATTGACAGCGTAGAATGAAGG
[1] = system: RARb homodimer (NR concentration 270 nM)
Outline: (§1)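 Custom Agilent 4×180K protein-binding microarrays carried double-stranded probes, each with a 34-nt variable region. These regions held direct-repeat seeds, single-nucleotide variants, half-site ablations and random human genomic background sequences. Ligand-free nuclear receptor dimers were incubated on the arrays for 1 h, antibodies against each partner (one per run) detected binding, and scanned fluorescence was regression-normalized. Binding z-scores take the random background probes as reference.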

[2] = system: RARg:RXRa (NR concentration 270 nM, RXRa partner concentration 90 nM)
Outline: as §1

[3] = system: RARg homodimer (NR concentration 270 nM)
Outline: as §1

[4] = system: RXRa DBDmut IVT, anti-RXR (DBD mutation: RXRa K156A/R161A, NR concentration 90 nM)
Outline: as §1

[5] = system: RXRa homodimer (NR concentration 180 nM)
Outline: as §1

[6] = system: THRa:RXRa (NR concentration 90 nM, RXRa partner concentration 90 nM)
Outline: as §1

[7] = system: THRa homodimer (NR concentration 90 nM)
Outline: as §1

[8] = system: VDR homodimer (NR concentration 270 nM)
Outline: as §1

Sequence | PBM binding z-score [1] | PBM binding z-score [2] | PBM binding z-score [3] | PBM binding z-score [4] | PBM binding z-score [5] | PBM binding z-score [6] | PBM binding z-score [7] | PBM binding z-score [8]
TCATATAGGTAAGGGTGAAAGTCGAACGATATGA | 0.703 | 0.914 | 0.595 | 0.475 | 1.36 | 0.89 | -0.108 | -0.201
CCGTCTGGGGCATAAGGTTACCATAAGCCAGCCC | 1.92 | 1.86 | 1.18 | -0.715 | 1.23 | 2.17 | 1.31 | 0.173
ACTTACGGGTCAACGAGGTTTTAGCACGCGTATA | 3.37 | 5.26 | 4.9 | 2.16 | 5.5 | 3.46 | 0.678 | 1.84
TCAGACAGGTGAAGGTAACTAAGGTACGCAGTCG | 0.841 | 0.733 | 0.744 | 1.14 | 1.05 | 1.43 | 0.595 | -0.102
TCGAGTAGGTTAGGGGCATTAAGAATGGCGTCGA | 0.787 | 0.329 | 0.269 | 0.304 | 0.639 | 0.955 | 0.048 | 0.785
TCTTGTAGATCAAAGGTTAATAAAGCCGAAGCCT | 1.25 | 1.51 | 0.841 | 1.09 | 2.55 | 1.32 | -0.223 | 0.243
GATACAGGGTCAGCTAGAGGCCAGAGCATGGAAA | 3.06 | 6.77 | 4.51 | 1.31 | 4.26 | 3.01 | 0.132 | 0.805
TCTTGTAGATCAAGAAGGTTAAGAAAGCCTGAGT | 0.784 | 0.407 | 0.315 | 0.387 | 0.863 | 0.451 | -0.553 | 0.21
TCTCGGAGGACACGAAGGTCAGGGCTTTCCAGAG | 4.09 | 3.4 | 3.91 | 0.802 | 2.43 | 3.13 | 1.27 | 1.16
TCATATCGGTAAATGCTAGGTGAAAGTCCGATCT | 0.513 | -0.0615 | 0.173 | 1.14 | 0.375 | 0.889 | 0.553 | 0.0162
CCTAGTTGGTCAGGAGGTCAAACACCGGATATGA | 4.15 | 5.37 | 4.68 | 1.15 | 5.72 | 3.5 | 1.99 | 3.16
AGAATGAGGTTATTAAGATCACGGAATTGCGGTC | 0.99 | 1.37 | 1.01 | 2.19 | 2.01 | 2.42 | 0.72 | 1.73
ATGGAAAGGTCGAGGTGAGTATAGAGAAAGGGAA | 3.16 | 4.21 | 4.21 | 0.469 | 4.53 | 3.15 | 1.47 | 0.902
TCGAGTAGGATACCAATGGGGCATTCAGCTTTCT | -0.451 | -0.58 | -0.482 | 0.0326 | -0.263 | -1.38 | -1.03 | -1.09
ATCTCCAGGTAAAAGTTCAGTGAATCCCGAGGAT | 2.54 | 2.14 | 2.33 | 0.595 | 1.94 | 1.57 | 0.432 | 1.84
TAGCCTAGGTCATGCGGGCCGGTATAGTGTCGGC | 2.61 | 3.71 | 4.32 | 0.444 | 3.02 | 2.97 | 0.888 | 0.344
TAGCCTAGGTCATTCGGGGGCCAGTATAGAAAGC | 3.39 | 6.55 | 5.25 | 2.13 | 3.58 | 4.17 | 1.48 | 2.32
GGAACGAGGGCAAGTTCATAGCAGAGTTTGATGG | 2.84 | 2.99 | 3.16 | 3.64 | 2.16 | 2.35 | 0.375 | 5.08
GCTGCTAGGTCAGGTTTGTCAGCTAACGGGTACG | 2.21 | 2.03 | 2.94 | 0.952 | 0.681 | 1.48 | 0.489 | 0.755
TCTAGTTGGTCACGGAGGTCACACAGGACGGGTA | 4.25 | 4.69 | 4.9 | 0.898 | 4.86 | 3.75 | 2.62 | 3.06
CGTATTAGTTGACCATAAGGGCAACCGAAGCTCG | 2.04 | 1.2 | 0.883 | 0.244 | 0.743 | 1.83 | 1.15 | 0.668
TCTATTAGTTGAAGGGCAGCCGACGAGTCCGTTT | 0.841 | 0.303 | 0.318 | 1.74 | 0.258 | 0.00646 | 0.0713 | 1.27
CCTAGCAGGCCAATCTGGGACACTCAAGGCTTGA | -0.286 | -0.31 | 0.0826 | -0.25 | -0.458 | 3.08 | -0.247 | -0.728
AGTCAAAGTTCAATAGGTAACGTAAGATTCAGCT | 3.98 | 5.19 | 5.37 | 4.02 | 3.85 | 1.72 | 0.00177 | 3.4
CGTCCAAGGTCATAGGAGGTCCGTGAAGACAGAT | 3.8 | 5.84 | 5.85 | 3.86 | 6.02 | 4.51 | 2.24 | 3.33
TCATATAGGTAAGCAGGTGAAAGTCCGTAAGTTA | 0.479 | 0.2 | -0.071 | 0.903 | 0.347 | 0.462 | 0.196 | -0.0581
CCTCGGAGGACAACAGGAGGTCAGAGTTGCCAGA | 3.77 | 3.42 | 3.26 | 0.349 | 2 | 3.08 | 1.6 | 1.5
TCTGCTAGGTCAACGACGGTCAGCTAATCTGCTA | 3.74 | 4.42 | 5.58 | 1.13 | 2.74 | 3.48 | 0.555 | -0.198
